Reference: PubChem BioAssay (EPA / NIEHS)
Calls of active or inactive are those of the source. The calls were made as follows: active = hit-call score of the fitted dose curve at least 0.9, where 1 is the maximum; inactive = score below 0.9.

Columns and labels:
Details in all cases: mRNA level, 48 h; actives raise or lower the signal
[1] = read-out: Tumor necrosis factor receptor superfamily member 6 (Homo sapiens) (UniProt P25445); experiment: LTEA_HepaRG_FAS: Life Technologies and Expression Analysis (LTEA) Assay for Fas cell surface death receptor (FAS) using HepaRG (AID 2283447)
Outline: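 Differentiated HepaRG cells in serum-free induction medium were exposed 48 h to 8 half-log concentrations up to 100 uM in 0.5% DMSO, in duplicate. FAS mRNA was measured by qRT-PCR normalised to ACTB, GAPDH and POLR2A; bidirectional fit versus DMSO.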

[2] = read-out: Fatty acid synthase (Homo sapiens) (UniProt P49327); experiment: LTEA_HepaRG_FASN: Life Technologies and Expression Analysis (LTEA) Assay for Fatty Acid Synthase (FASN) using HepaRG (AID 2283448)
Outline: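 Differentiated human HepaRG cells were exposed for 48 h in serum-free induction medium to eight half-log concentrations up to 100 uM in 0.5% DMSO, in duplicate. FASN mRNA was quantified by TaqMan qRT-PCR, normalized to ACTB/GAPDH/POLR2A, and fitted bidirectionally against DMSO.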

[3] = read-out: Cyclin D2 (CCND2), CCND2 (gene 894); experiment: LTEA_HepaRG_CCND2: Life Technologies and Expression Analysis (LTEA) Assay for Cyclin D2 (CCND2) using HepaRG (AID 2283449);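 also: CCND2 transcript measured by TaqMan qRT-PCR and normalised to three housekeeping genes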
Outline: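 Chemicals in 0.5% DMSO, eight half-log concentrations from 100 uM top, were applied in duplicate for 48 h to human HepaRG cells in serum-free induction medium. CCND2 mRNA by TaqMan qRT-PCR, normalised to ACTB/GAPDH/POLR2A; bidirectional fit versus DMSO.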

[4] = read-out: Cyclin Dependent Kinase Inhibitor 1A (CDKN1A), CDKN1A (gene 1026); experiment: LTEA_HepaRG_CDKN1A: Life Technologies and Expression Analysis (LTEA) Assay for Cyclin Dependent Kinase Inhibitor 1A (CDKN1A) using HepaRG (AID 2283450)
Outline: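 Read-out is CDKN1A mRNA by TaqMan qRT-PCR, normalized to three housekeeping genes and fitted in both directions against the DMSO baseline. Human HepaRG cells were treated 48 h with test chemicals up to 100 uM in half-log steps, 0.5% DMSO.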

[5] = read-out: Cyclin D1 (CCND1), CCND1 (gene 595); experiment: LTEA_HepaRG_CCND1: Life Technologies and Expression Analysis (LTEA) Assay for Cyclin D1 (CCND1) using HepaRG (AID 2283451)
Outline: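 HepaRG plated 48 h, medium switched to serum-free induction medium, chemicals added in duplicate (top 100 uM, half-log steps, 0.5% DMSO) for 48 h, cells lysed, RNA measured by TaqMan qRT-PCR.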

[6] = read-out: catalase (CAT), CAT (gene 847); experiment: LTEA_HepaRG_CAT: Life Technologies and Expression Analysis (LTEA) Assay for catalase (CAT) using HepaRG (AID 2283452);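 as to AC50: TaqMan qRT-PCR signal normalized to ACTB GAPDH and POLR2A housekeeping genes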
Outline: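 HepaRG cells in serum-free induction medium, 0.5% DMSO vehicle, exposed 48 h in duplicate over 8 half-log concentrations from 100 uM. CAT mRNA measured by qRT-PCR, normalized to ACTB, GAPDH, POLR2A; bidirectional fit versus DMSO.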

[7] = read-out: flavin-containing dimethylaniline monooxygenases 3 (FMO3), FMO3 (gene 2328); experiment: LTEA_HepaRG_FMO3: Life Technologies and Expression Analysis (LTEA) Assay for flavin-containing dimethylaniline monooxygenases 3 (FMO3) using HepaRG (AID 2283453)
Outline: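 HepaRG, 48 h exposure, 8-pt half-log series from 100 uM, 0.5% DMSO vehicle, duplicates; FMO3 transcript by Fluidigm TaqMan qRT-PCR, housekeeping-normalized; gain/loss fit vs DMSO.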

[8] = read-out: Cytochrome P450 (CYP1A1), CYP1A1 (gene 1543); experiment: LTEA_HepaRG_CYP1A1: Life Technologies and Expression Analysis (LTEA) Assay for Cytochrome P450 (CYP1A1) using HepaRG (AID 2283454)
Outline: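 HepaRG, 48 h post-plating switched to serum-free induction medium; 8-pt conc-response (top 100 uM, half-log, 0.5% DMSO), duplicates, 48 h. Lysis in RLT, TaqMan qRT-PCR for CYP1A1; gain or loss vs DMSO.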

[9] = read-out: CFLAR gene, CFLAR (gene 8837); experiment: LTEA_HepaRG_CFLAR: Life Technologies and Expression Analysis (LTEA) Assay for CFLAR gene using HepaRG (AID 2283455)
Outline: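 Differentiated HepaRG cells in serum-free induction medium were exposed 48 h in duplicate to eight half-log concentrations up to 100 uM in 0.5% DMSO; mRNA measured by TaqMan qRT-PCR, normalized to ACTB, GAPDH, POLR2A; bidirectional fitting versus DMSO.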

[10] = read-out: Forkhead box O1 (FOXO1), FOXO1 (gene 2308); experiment: LTEA_HepaRG_FOXO1: Life Technologies and Expression Analysis (LTEA) Assay for Forkhead box O1 (FOXO1) using HepaRG (AID 2283456)
Outline: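 Differentiated HepaRG cells, in serum-free induction medium with 0.5% DMSO, exposed 48 h in duplicate to 8-point half-log series from 100 uM. FOXO1 mRNA measured by TaqMan qRT-PCR, normalized to ACTB, GAPDH, POLR2A; bidirectional fit versus DMSO.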

[11] = read-out: growth arrest and DNA damage 45 (GADD45A), GADD45A (gene 1647); experiment: LTEA_HepaRG_GADD45A: Life Technologies and Expression Analysis (LTEA) Assay for growth arrest and DNA damage 45 (GADD45A) using HepaRG (AID 2283458)
Outline: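 Differentiated HepaRG cells were exposed in duplicate for 48 h in serum-free induction medium to 8-point half-log concentrations up to 100 uM in 0.5% DMSO. GADD45A mRNA was measured by TaqMan qRT-PCR, normalized to ACTB, GAPDH and POLR2A, with bidirectional fitting versus DMSO.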

[12] = read-out: Forkhead box O3 (FOXO3), FOXO3 (gene 2309); experiment: LTEA_HepaRG_FOXO3: Life Technologies and Expression Analysis (LTEA) Assay for Forkhead box O3 (FOXO3) using HepaRG (AID 2283459)
Outline: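 Differentiated human HepaRG cells, 48 h post-plating, exposed in duplicate for 48 h in serum-free induction medium; 8-point half-log series from 100 uM in 0.5% DMSO. FOXO3 mRNA by TaqMan qRT-PCR, normalized to ACTB/GAPDH/POLR2A; bidirectional fit versus DMSO.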

[13] = read-out: ABC Transporter (ABCB1), ABCB1 (gene 5243); experiment: LTEA_HepaRG_ABCB1: Life Technologies and Expression Analysis (LTEA) Assay for ABC Transporter (ABCB1) using HepaRG (AID 2283460)
Outline: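 HepaRG cells exposed in duplicate for 48 h in serum-free induction medium to eight half-log concentrations up to 100 uM in 0.5% DMSO. ABCB1 mRNA quantified by qRT-PCR, normalised to ACTB, GAPDH and POLR2A; fitted bidirectionally versus DMSO.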

[14] = read-out: growth arrest and DNA damage 45 (GADD45B), GADD45B (gene 4616); experiment: LTEA_HepaRG_GADD45B: Life Technologies and Expression Analysis (LTEA) Assay for growth arrest and DNA damage 45 (GADD45B) using HepaRG (AID 2283461)
Outline: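 HepaRG, ~100,000 cells/well, 48 h plating; serum-free induction medium; cpd 100 uM top, half-log x8, 0.5% DMSO, duplicate, 48 h; lysis in RLT, RNA isolation, qRT-PCR; norm ACTB/GAPDH/POLR2A; bidirectional fit vs DMSO.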

[15] = read-out: ABC Transporter (ABCC3), ABCC3 (gene 8714); experiment: LTEA_HepaRG_ABCC3: Life Technologies and Expression Analysis (LTEA) Assay for ABC Transporter (ABCC3) using HepaRG (AID 2283462)
Outline: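 Human HepaRG, 48 h dosing, 8-pt half-log series from 100 uM, 0.5% DMSO vehicle, duplicates. ABCC3 mRNA by TaqMan qRT-PCR, housekeeping-normalized; bidirectional curve fit vs DMSO.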

[16] = read-out: ABC Transporter (ABCB11), ABCB11 (gene 8647); experiment: LTEA_HepaRG_ABCB11: Life Technologies and Expression Analysis (LTEA) Assay for ABC Transporter (ABCB11) using HepaRG (AID 2283463)
Outline: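 Differentiated human HepaRG cells in serum-free induction medium, dosed in duplicate for 48 h. Eight-point half-log series from 100 uM in 0.5% DMSO; ABCB11 mRNA by qRT-PCR, normalized to ACTB, GAPDH, POLR2A, fitted bidirectionally versus DMSO.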

[17] = read-out: ABC Transporter (ABCC2), ABCC2 (gene 1244); experiment: LTEA_HepaRG_ABCC2: Life Technologies and Expression Analysis (LTEA) Assay for ABC Transporter (ABCC2) using HepaRG (AID 2283464)
Outline: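 HepaRG, 48 h post-plating; serum-free induction medium; cpd 8-pt, 100 uM top, half-log, 0.5% DMSO, duplicate, 48 h. Readout: ABCC2 mRNA by qRT-PCR, norm. ACTB/GAPDH/POLR2A. Bidirectional fit vs DMSO baseline.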

Measured: AC50

Fatty acid synthase (Homo sapiens), sequence (P49327 whole entry, looked up): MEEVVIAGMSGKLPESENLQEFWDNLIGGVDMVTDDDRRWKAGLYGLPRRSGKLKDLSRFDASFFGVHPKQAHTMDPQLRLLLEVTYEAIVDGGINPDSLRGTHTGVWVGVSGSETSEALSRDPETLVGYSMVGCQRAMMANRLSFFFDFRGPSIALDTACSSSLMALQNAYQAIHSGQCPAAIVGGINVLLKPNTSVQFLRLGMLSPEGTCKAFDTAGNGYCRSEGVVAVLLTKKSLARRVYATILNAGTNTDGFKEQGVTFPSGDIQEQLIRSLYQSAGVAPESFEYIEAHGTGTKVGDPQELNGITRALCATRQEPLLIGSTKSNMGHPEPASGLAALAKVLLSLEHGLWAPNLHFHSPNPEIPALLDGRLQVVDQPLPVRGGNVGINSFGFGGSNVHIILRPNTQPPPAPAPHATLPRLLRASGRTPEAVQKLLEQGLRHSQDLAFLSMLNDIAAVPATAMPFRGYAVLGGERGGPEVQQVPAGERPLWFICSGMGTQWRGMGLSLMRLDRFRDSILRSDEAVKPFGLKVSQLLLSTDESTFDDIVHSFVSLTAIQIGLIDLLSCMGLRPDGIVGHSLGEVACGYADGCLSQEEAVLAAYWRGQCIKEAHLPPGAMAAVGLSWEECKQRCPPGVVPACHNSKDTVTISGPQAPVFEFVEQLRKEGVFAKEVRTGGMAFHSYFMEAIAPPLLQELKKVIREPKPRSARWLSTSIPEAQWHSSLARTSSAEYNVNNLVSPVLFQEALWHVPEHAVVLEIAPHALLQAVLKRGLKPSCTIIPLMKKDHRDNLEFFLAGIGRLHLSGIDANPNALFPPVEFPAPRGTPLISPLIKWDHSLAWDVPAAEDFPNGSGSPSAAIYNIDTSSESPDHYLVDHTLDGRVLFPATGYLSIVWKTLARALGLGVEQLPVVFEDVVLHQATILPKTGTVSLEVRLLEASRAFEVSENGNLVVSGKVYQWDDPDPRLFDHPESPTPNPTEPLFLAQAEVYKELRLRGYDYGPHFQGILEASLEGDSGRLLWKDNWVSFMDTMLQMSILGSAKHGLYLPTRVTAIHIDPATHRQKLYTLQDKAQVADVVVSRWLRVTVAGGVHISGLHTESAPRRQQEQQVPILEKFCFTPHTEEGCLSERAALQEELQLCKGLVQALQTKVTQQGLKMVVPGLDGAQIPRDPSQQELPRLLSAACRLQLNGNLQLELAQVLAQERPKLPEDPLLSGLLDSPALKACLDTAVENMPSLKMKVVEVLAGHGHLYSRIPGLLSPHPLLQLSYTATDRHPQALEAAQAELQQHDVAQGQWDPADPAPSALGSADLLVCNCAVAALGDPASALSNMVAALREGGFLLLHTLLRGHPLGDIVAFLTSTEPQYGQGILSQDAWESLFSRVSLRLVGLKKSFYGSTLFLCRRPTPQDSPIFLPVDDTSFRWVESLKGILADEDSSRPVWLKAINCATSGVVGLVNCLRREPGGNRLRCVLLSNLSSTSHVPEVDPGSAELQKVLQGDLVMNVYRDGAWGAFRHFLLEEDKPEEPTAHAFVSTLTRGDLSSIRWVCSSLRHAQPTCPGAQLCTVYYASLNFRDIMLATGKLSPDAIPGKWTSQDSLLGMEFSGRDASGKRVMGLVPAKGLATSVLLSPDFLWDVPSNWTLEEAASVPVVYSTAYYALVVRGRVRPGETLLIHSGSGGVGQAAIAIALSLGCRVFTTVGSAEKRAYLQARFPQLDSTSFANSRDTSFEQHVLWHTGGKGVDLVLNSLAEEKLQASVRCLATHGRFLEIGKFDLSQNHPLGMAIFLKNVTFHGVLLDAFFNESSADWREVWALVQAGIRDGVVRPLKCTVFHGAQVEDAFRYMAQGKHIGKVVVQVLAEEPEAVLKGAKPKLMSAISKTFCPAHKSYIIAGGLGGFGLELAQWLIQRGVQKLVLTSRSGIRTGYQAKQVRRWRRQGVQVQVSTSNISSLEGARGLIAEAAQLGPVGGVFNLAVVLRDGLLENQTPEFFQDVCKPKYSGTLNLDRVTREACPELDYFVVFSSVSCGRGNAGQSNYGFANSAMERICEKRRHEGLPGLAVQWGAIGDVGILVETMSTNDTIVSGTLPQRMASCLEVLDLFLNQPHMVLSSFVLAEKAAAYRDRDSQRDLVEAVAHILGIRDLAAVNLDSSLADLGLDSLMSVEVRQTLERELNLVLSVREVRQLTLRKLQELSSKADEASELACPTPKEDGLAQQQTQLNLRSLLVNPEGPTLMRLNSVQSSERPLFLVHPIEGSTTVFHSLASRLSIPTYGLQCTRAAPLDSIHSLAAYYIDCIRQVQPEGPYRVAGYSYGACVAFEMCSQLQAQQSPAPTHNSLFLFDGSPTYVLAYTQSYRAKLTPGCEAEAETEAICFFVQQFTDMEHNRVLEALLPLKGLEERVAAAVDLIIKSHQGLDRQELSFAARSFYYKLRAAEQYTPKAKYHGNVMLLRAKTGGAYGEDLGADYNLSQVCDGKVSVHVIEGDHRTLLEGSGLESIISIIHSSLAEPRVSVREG

O=c1[nH]cnc2c1ncn2[C@H]1CC[C@@H](CO)O1
inactive: all assays above

NC(=O)NN=Cc1ccc([N+](=O)[O-])o1
active: [2] 50 µM | [3] 0.0722 µM | [8] 50 µM | [17] 50 µM
inactive: all other assays above

O=C1CN(N=Cc2ccc([N+](=O)[O-])o2)C(=O)N1
active: [4] 81.5 µM | [7] 73 µM | [11] 80.7 µM | [16] 27.7 µM
inactive: all other assays above

O=C(NO)C1(NS(=O)(=O)c2ccc(Oc3ccc(F)cc3)cc2)CCOCC1
active: [2] 50 µM | [4] 85.1 µM | [6] 85.5 µM | [7] 76.5 µM | [15] 80.1 µM | [16] 82.8 µM
inactive: all other assays above

OCCOCCOCCO
active: [8] 84.1 µM | [13] 0.115 µM
inactive: all other assays above

OCC(CO)(CO)CO
not listed: [3] | [5]
inactive: all other assays above

CC(=O)c1ccccc1
active: [8] 76.7 µM
inactive: all other assays above
